Shown are actives, neighbours in structure and some others; about 2.6% of the full set was active somewhere.
PABP polyA inh = PABP poly(A) RNA binding inhibitors, primary screen, biochemical, fluorescence polarization, uHTS; Polyadenylate-binding protein 1 (Homo sapiens), P11940; calls only at 35 µM; actives 1% (n = 290,000);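 further: calls also rest on retests at 20 µM and on dose response follow-up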
Target sequence (P11940 whole entry, looked up): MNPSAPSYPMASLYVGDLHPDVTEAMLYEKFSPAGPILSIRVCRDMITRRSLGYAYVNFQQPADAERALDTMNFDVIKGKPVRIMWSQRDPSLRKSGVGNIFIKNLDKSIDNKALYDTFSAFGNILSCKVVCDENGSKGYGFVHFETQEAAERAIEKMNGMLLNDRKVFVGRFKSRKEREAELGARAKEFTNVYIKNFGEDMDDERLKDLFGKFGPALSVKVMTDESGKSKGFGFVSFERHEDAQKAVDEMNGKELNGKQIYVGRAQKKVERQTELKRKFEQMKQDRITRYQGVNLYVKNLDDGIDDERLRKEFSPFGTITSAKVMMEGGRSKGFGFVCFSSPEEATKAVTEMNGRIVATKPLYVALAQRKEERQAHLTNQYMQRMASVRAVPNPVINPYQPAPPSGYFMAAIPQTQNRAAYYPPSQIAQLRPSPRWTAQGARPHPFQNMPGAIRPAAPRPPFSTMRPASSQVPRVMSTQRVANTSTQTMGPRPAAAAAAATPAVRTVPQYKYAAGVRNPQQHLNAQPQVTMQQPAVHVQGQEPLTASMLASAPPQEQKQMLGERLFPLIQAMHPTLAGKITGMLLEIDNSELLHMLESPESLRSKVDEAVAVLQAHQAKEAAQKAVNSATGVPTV
ABCB6 inh 2 = ABCB6 transporter inhibitors, primary screen, K562-ABCB6 cells, flow cytometry, MLPCN library. ATP-binding cassette sub-family B member 6 (Homo sapiens), Q9NP58. fluorescence ratio to DMSO, % at 10 µM. AID 602162, 2011. actives 0.19% (n = 360,000). K562-ABCB6 porphyrin accumulation, 1 h; active compounds read low;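 active means fluorescence ratio to DMSO below 75%, the collection mean minus 3 SD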;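 further: signal is porphyrin accumulated inside mitochondria; 100% equals median channel fluorescence of DMSO control wells; lower ratio means ABCB6 inhibition with less porphyrin fluorescence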
PHOSPHO1 inh = PubChem AID 1565; inhibition, % at 13.3 µM; actives 1.1% (n = 290,000); recombinant PHOSPHO1, absorbance phosphatase assay; in the data active means inhibition above about 60%
eIF4H inh = human eIF4H binding inhibitors, primary screen, translation initiation inhibitor project, biochemical, uHTS, fluorescence polarization; eIF4H fluorescence polarization binding assay; inhibition, % at 35 µM; actives 0.94% (n = 290,000); AID 2012, 2009;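 further: calls also rest on retests at 20 µM and on dose response follow-up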
MLLE-PAM2 inh = inhibitors of PABP1 MLLE–PAM2 peptide binding, primary screen, biochemical, fluorescence polarization, FITC-PAM2, GST-MLLE | Polyadenylate-binding protein 1 (Homo sapiens), P11940 | inhibition, % at 20 µM | actives 0.36% (n = 360,000) | AID 588489, 2011; in the data active means inhibition above about 35%, passing the limit was not always enough;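 further: plate controls were DMSO wells with GST-MLLE for no effect and wells lacking GST-MLLE protein for full effect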
AI-2 QS mod = Vibrio harveyi AI-2 quorum sensing modulators, primary screen, JMH597 strain, luminescence/OD600 ratio; actives 0.4% (n = 300,000); Vibrio harveyi JMH597 AI-2 luminescence/OD600 ratio, 9 h; active compounds read low; strain lacks LuxN and CqsS sensors; 0 = neutral-control median; activity change, % at 7.5 µM; in the data active means activity change below about -75%, passing the limit was not always enough;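 further: luminescence divided by OD600 gain over 9 h not by final OD600 alone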
Active calls of the source: *; i = inactive; ? = inconclusive; / = no result given; + = active, no number. Unless noted, how the calls were made is not given here.

SMILES | PABP polyA inh | ABCB6 inh 2 | PHOSPHO1 inh | eIF4H inh | MLLE-PAM2 inh | AI-2 QS mod
Cc1occc1C(=O)NCc1ccco1 | + | 100.0 | -7.4 | 57.8* | -3.6 | 22.1
CCO/N=C1\C(=O)N(c2ccccc2)c2ccccc21 | i | 90.0 | 40.8 | -6.0 | 6.0 | 4.0
CNC(=S)NNC(=O)c1sccc1OCc1ccc(C)cc1 | i | 95.0 | 74.0* | 3.4 | -25.0 | 8.2
COC(=O)c1c(NC(=O)C2C3CCC(C3)C2C(=O)O)sc2c1CCCCC2 (centres undefined) | i | 98.0 | 48.4 | 4.1 | 41.4* | 59.2
O=C(N/N=C/c1cccnc1)c1cc(-c2ccccc2Cl)nc2ccccc12 | i | 96.0 | 21.2 | -5.2 | -2.5 | 0.0
Cc1sc(NC(=S)Nc2ccc(F)cc2)c(C(N)=O)c1C | i | 97.0 | 24.0 | 3.5 | 34.8* | 32.4
Cc1cc(-c2csc(N)n2)c(C)n1CCC(C)C | ? | 109.0 | 102.0* | ? | 26.8 | 15.9
O=[N+]([O-])c1ccc(N/N=C/c2cccc(O)c2)cc1 | i | 117.0 | -19.8 | 1.0 | -101.2 | -85.9*
COc1ccccc1N1CCN(C(c2cc3ccc(C)cc3[nH]c2=O)c2nnnn2C2CCCC2)CC1 (centres undefined) | i | 85.0 | 43.5 | -4.1 | 18.3 | 2.2
CNC(=O)c1[nH]cnc1C(=O)N[C@@H](Cc1ccccc1)C(=O)OC(C)(C)C | + | 79.0 | 30.4 | 93.4* | 5.4 | 12.1
Cc1cc(-c2nsc(=O)o2)c(S(C)(=O)=O)s1 | i | 98.0 | 69.2* | 1.2 | 16.9 | 6.1
COc1ccc(C(N)CCc2ccco2)cc1 (centres undefined) | + | 106.0 | 20.8 | 50.2* | -34.7 | 42.2
Cn1cc(-c2coc3c(C(=O)NCc4ccco4)cccc23)cn1 | / | 94.0 | / | / | 2.7 | /
CCOC(=O)[C@H]1[C@H]2COc3ccc(Br)cc3[C@H]2N2C(=O)CN(Cc3ccc(C)cc3)C(=O)[C@@]12C | / | 96.0 | / | / | 46.8* | /
O=C(Cn1nnc(-c2ccccc2)n1)N/N=C/c1cc([N+](=O)[O-])ccc1O | ? | 96.0 | 3.0 | -1.7 | 10.6 | 32.2
COc1cc(NC(=O)c2cccs2)c(C(=O)OCC(=O)NCc2ccco2)cc1OC | + | 120.0 | 19.9 | 89.4* | -24.4 | 24.0
COc1cccc(/C=N/NC(=S)Nc2cccnc2)c1 | ? | 99.0 | -46.3 | -9.7 | 32.3 | 20.8
CC(=O)N1CCCC(C)(C(=O)N(C)Cc2cccc3ccccc23)C1 (centres undefined) | / | 101.0 | / | / | -13.2 | /
NNc1nc2sc3c(c2c(=O)n1Cc1ccccc1)CCC3 | + | 97.0 | -2.2 | 64.3* | -54.3 | 11.8
C[C@]12C[C@H](O)[C@H]3[C@@H](CCC4=CC(=O)CC[C@@]43C)[C@@H]1CC[C@@H]2C(=O)CO | i | i | 10.9 | 5.2* | 0.7 | 16.6
CCn1c(COc2ccc(C(C)C)cc2)nnc1SCC(=O)Nc1nccs1 | i | 86.0 | 96.9* | -12.0 | -131.1 | 12.0
COc1cc(/C=N/OCC(=O)Nc2ccc(OC(F)F)cc2)ccc1OCc1ccccc1 | i | 97.0 | -14.7 | 66.2* | -57.3 | 3.9
COc1ccc(-n2nnnc2C(c2ccnc3ccccc23)N2CCN(C/C=C/c3ccccc3)CC2)cc1 (centres undefined) | / | 95.0 | / | / | -12.4 | /
CC(=O)NC(=S)NNC(=O)CCc1ccccc1 | i | 97.0 | 6.2 | 9.0 | 9.9 | ?
O=S(=O)(NCCc1ccccc1)c1ccc(Br)s1 | i | 92.0 | 28.7 | -1.2 | 3.2 | -53.9
SMILES | PABP polyA inh | ABCB6 inh 2 | PHOSPHO1 inh | eIF4H inh | MLLE-PAM2 inh | AI-2 QS mod
CN(C)c1cc(Nc2ccc(O)cc2)c([N+](=O)[O-])c2nonc12 | i | 97.0 | -5.6 | -11.4 | 0.2 | 18.5
COc1ccc(NC(=O)C(c2ccc(C)cc2)N(C)C(=O)Cc2cccs2)cc1 (centres undefined) | + | 100.0 | -5.2 | 62.8* | 0.8 | -6.4
CN(C)c1ccccc1-c1cc(NC=O)c2ncc(-c3cccc(C(F)(F)F)c3)n2c1 | / | 122.0 | / | / | i | /
CC(=O)[C@H]1CC[C@H]2[C@@H]3CCC4=CC(=O)CC[C@]4(C)[C@H]3[C@H](O)C[C@]12C | i | 91.0 | -13.6 | -10.1 | -4.3 | 21.9
CCNC(=O)C1(C)CCCN(C(=O)c2cc(C)nn2C(C)(C)C)C1 (centres undefined) | / | 98.0 | / | / | -6.6 | /
O=C(NC(Cc1ccccc1)C(=O)O)/C(=C\c1ccco1)NC(=O)c1ccc(Br)cc1 (centres undefined) | i | 105.0 | 33.0 | 31.8 | 7.2 | 15.5
CCN(CC)c1ccc(NC(=O)Nc2ccccc2)cc1 | i | 89.0 | / | 5.2 | 8.1 | -53.2
CCOC(=O)c1nc(Nc2ccccc2)c2ccccc2n1 | i | 100.0 | -1.2 | -6.3 | 0.2 | 25.4
O=C(CSc1nnnn1-c1ccc(O)cc1)c1cc2ccccc2o1 | i | 97.0 | 32.2 | 0.9 | -96.5 | -77.0*
O=C(COc1ccccc1)Nc1nnc(-c2ccccc2Cl)o1 | i | 109.0 | 19.8 | 0.8 | -0.5 | -79.0*
Cc1cccn2c(=O)c3cc(S(=O)(=O)c4ccc(F)cc4)c(=N)n(Cc4ccco4)c3nc12 | + | 95.0 | -4.5 | 83.2* | -9.2 | 7.5
COC(=O)c1ccc(CN2C(=O)c3ccccc3S2(=O)=O)cc1 | i | 104.0 | -33.4 | -3.5 | 11.3 | 15.3
COc1ccc(-c2ccc(CN3C(C)C(=O)N(Cc4cn(CCC5OCCO5)nn4)CCS3(=O)=O)cc2)cc1 (centres undefined) | / | 100.0 | / | / | -13.7 | /
CCN(CC)CCN1CCN(c2cncc(-c3ccc4ccccc4c3)n2)CC1 | / | 102.0 | / | / | -5.7 | /
Cc1cc(C(=O)CSc2nc3ccccc3c(=O)n2C)c(C)n1Cc1ccc2c(c1)OCO2 | i | 93.0 | 20.2 | 19.9 | -8.5 | 21.6
CCS(=O)(=O)c1ccc2oc(Nc3ccc(C(C)C)cc3)nc2c1 | i | 118.0 | 82.4* | -2.9 | 36.1 | -19.5
COc1ccc(CCN2C(=O)COc3ccccc3C2C(=O)NCc2ccccc2)cc1OC (centres undefined) | / | 92.0 | / | / | / | /
O=C(Nc1nnc(C2=COCCO2)o1)c1cccc(Br)c1 | i | 102.0 | 61.0* | -2.0 | 20.5 | 20.7
c1coc(-c2nn3c(-c4ccco4)nnc3s2)c1 | + | 99.0 | 83.5* | 95.4* | 11.1 | 10.7
CCCCNC(=O)c1nc(C2CCN(S(=O)(=O)c3c(F)cccc3F)CC2)oc1-c1ccccc1 | / | 93.0 | / | / | 4.0 | /
O=C(Nc1cccc2ccccc12)N1CC=CCC1 | + | 112.0 | 0.9 | 81.4* | -7.5 | -11.7
COC(=O)c1c(NS(=O)(=O)Cc2ccccc2)sc2c1CCCC2 | i | 104.0 | 71.0* | 7.4 | 16.1 | 42.7
